# Measured values reported in PubChem BioAssay AID620 (Sanford-Burnham Center for Chemical Genomics, 2007).
# Out of some 87,000 compounds screened, about 360 (0.41%) were called active. This excerpt belongs to a sample that is enriched for actives. A number with no mark means an inactive call. No stated cut-off is given here; in the data, active means cytotoxicity above about 50%; inactive means the rest.
# Experiment: cytotoxicity in HT1080 fibrosarcoma cells, cell-based, fluorescence readout (AID 620);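 further: cells exposed to compound overnight then 4 h with Alamar Blue; 0% = vehicle DMSO and 100% = killing control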
# Details: HT1080 viability, at 10 µM, active compounds read high
row,SMILES,cytotoxicity
1,COc1ccccc1N1CCN(Cc2nc(N)nc(Nc3ccc(C)cc3)n2)CC1,-2.7%
2,Cc1nc(NC2=NCN(CCN3CCOCC3)CN2)nc2c(C)cccc12,4.7%
3,O=C(NCc1cccs1)c1noc2c1CCCCC2,-0.7%
4,Brc1ccc(-c2cn3c(n2)CCc2ccc4cccnc4c2-3)cc1,53.1% (active)
5,COc1ccc(OC)c(NC(=O)CN2C(=O)c3ccccc3S2(=O)=O)c1,-3.4%
6,CN(C)CC(=O)c1c[nH]c2ccccc12,-5.2%
7,Clc1ccc(C2C3=C(Nc4ncnn42)c2ccccc2CC3)cc1 (stereo not given),-2.4%
8,Cc1cccc(OCC(=O)NCCN2CCOCC2)c1,5.4%
9,O=S(=O)(Nc1ccc2c(c1)OCO2)c1ccc(Br)s1,9.9%
10,COc1ccc(NC(=O)c2nc3nccc(C)n3n2)cn1,10.5%
11,CCSc1nccc(-c2nn(-c3ccc(C)cc3)ccc2=O)n1,29%
12,O=C(CN1C(=O)NC(Cc2ccccc2)C1=O)Nc1ccccc1 (stereo not given),-3.1%
13,Cc1nn(-c2ccc(F)cc2)c2sc(C(=O)N3CCCCCC3)cc12,-14%
14,COc1cc(C2C(C#N)=C(C)NC3=C2C(=O)CC(C)(C)C3)cc(OC)c1O (stereo not given),-2.1%
15,Cn1c(=NC(=O)CN2C(=O)C3CC=CCC3C2=O)sc2ccccc21 (stereo not given),-0.3%
16,COc1cccc(NC(=O)c2ccccc2-c2nc(-c3ccc(Cl)cc3)no2)c1,16.9%
17,CCOc1cc(C(c2c(C)[nH][nH]c2=O)c2c(C)[nH][nH]c2=O)ccc1OS(=O)(=O)c1ccc(C)cc1,-4.6%
18,Fc1ccc(C2=Nn3c(nnc3-c3n[nH]c4c3CCC4)SC2)cc1,5.8%
19,Cc1cc(NC(=O)COC(=O)c2ccc(NS(=O)(=O)c3ccc(C)c(C)c3)cc2)no1,-8.8%
20,COc1ccc(C2=NOC(C(=O)NCc3ccc(F)cc3)C2)cc1OC (stereo not given),57.2% (active)
21,Cc1ccc(NC2=NC3(CCCCC3)N=C(N)N2)c(C)c1,33%
22,COc1cc(C(=O)N2CCN(c3cccc(C)c3C)CC2)cc(OC)c1OC,62.4% (active)
23,O=C1NCCCC1C(=O)N1CCN(C(=O)c2ccco2)CC1 (stereo not given),1.1%
24,CCOc1cc(/C=N/n2cnnc2)ccc1O,-5%
25,O=C(CCc1ccccc1)Nc1ccc(Cl)cn1,52.1% (active)
